This note sets out measurements from PubChem BioAssay (NCI).

SMILES strings stand for the structures. The panel holds about 83,000 compounds, 20% with a hit somewhere; the sample as a whole holds those more often.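 Plates (96-well) were seeded with cells, treated with compound at one concentration, and incubated for 48 hours before percent growth was determined.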 Values without a mark were called inactive. Activity calls are given as the source filed them. Rule for the calls: active = growth percent below 10; inactive = the rest.

The test relates to MDA-MB-468 breast. Nature of the test: NCI-60 one-dose screen, 48 h (100 = growth as untreated, 0 = no growth, -100 = all killed). The conditions noted are these: 10 µM unless noted.
Turning to `Clc1nc2ccccc2nc1-c1nnc(C2CCCCC2)o1`, the growth is 7.71% (active).
As for `COc1cc2c3c(n(CCCN4CCC[C@H]4C(N)=O)c(=O)c2cc1OC)-c1cc2c(cc1C3=O)OCO2`, the figure is 11.8%; as for `COc1ccc(OC)c(NC(=O)CCCCCCNC(=O)C(O)(O)C(F)(F)F)c1`, 22.6%.
Regarding `COc1cccc(-c2nc3occn3c2-c2ccnc(NCCCNS(=O)(=O)c3cccc(F)c3)n2)c1`, the growth is 65.4%.
